# From PubChem BioAssay (Tox21)
# “And” between values parts separate entries of the source, which are not always exact repeats. Identical values can stand only once. Records with an inconclusive call do not appear. Entries that show only a call come without a potency. More than one record can exist for a structure, and the calls need not agree. The source made the active and inactive calls. Unless noted, the call rests on the fitted dose curve; in most records, active means well fitted curve in the direction sought with a large enough effect in the repeat runs; inconclusive means weak or mixed curves; inactive means no such curve, though single readings can be large; an effect the other way counts as inactive or inconclusive.
# Experiments:
# [1] = A CellTox Green Cytotoxicity Assay to monitor cytotoxicity in HEK293 cells - 32 hour (AID 1224881); further: nearly all actives have a fitted effect of over 40% in size; further: potency means the concentration at half of the fitted maximal effect
# How it was run: (§1)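 Read-out: fluorescence of a cell-impermeant cyanine dye staining DNA of dead cells, proportional to cytotoxicity. HEK293, 600 cells/well with reagent, compound (23 nL DMSO) added after 5 h; reads at 0, 8, 16, 24, 32, 40 h.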
# [2] = A CellTox Green Cytotoxicity Assay to monitor cytotoxicity in HepG2 cells - 0 hour (AID 1224882); further: nearly all actives have a fitted effect of over 35% in size
# How it was run: (§2)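 HepG2, 600 cells/well premixed w/ CellTox Green; 5 h settle, 37 C/5% CO2; pintool cpd add (DMSO); 37 C, 40 h; fluorescence read at 0, 8, 16, 24, 32, 40 h.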
# [3] = A CellTox Green Cytotoxicity Assay to monitor cytotoxicity in HepG2 cells - 32 hour (AID 1224883); further: nearly all actives have a fitted effect of over 50% in size; further: potency means the concentration at half of the fitted maximal effect
# How it was run: as §2
# [4] = A CellTox Green Cytotoxicity Assay to monitor cytotoxicity in HEK293 cells - 8 hour (AID 1224884); further: nearly all actives have a fitted effect of over 35% in size; further: potency means the concentration at half of the fitted maximal effect
# How it was run: as §1
# [5] = qHTS RealTime-Glo MT Cell Viability Assay in HepG2 cells - 16 hour (AID 1224885); further: nearly all actives have a fitted effect of over 50% in size; further: potency means the concentration at half of the fitted maximal effect
# How it was run: (§3)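 HepG2 suspension premixed with RealTime-Glo reagents is plated at 600 cells per well and left 5 h at 37 C/5% CO2. Compounds in DMSO then go in, and bioluminescence reflecting viable cell number is recorded over 40 h.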
# [6] = A CellTox Green Cytotoxicity Assay to monitor cytotoxicity in HEK293 cells - 16 hour (AID 1224888); further: nearly all actives have a fitted effect of over 35% in size; further: potency means the concentration at half of the fitted maximal effect
# How it was run: as §1
# [7] = qHTS RealTime-Glo MT Cell Viability Assay in HepG2 cells - 0 hour (AID 1224889); further: nearly all actives have a fitted effect of over 50% in size
# How it was run: as §3
# [8] = A CellTox Green Cytotoxicity Assay to monitor cytotoxicity in HepG2 cells - 8 hour (AID 1224890); further: nearly all actives have a fitted effect of over 45% in size; further: potency means the concentration at half of the fitted maximal effect
# How it was run: as §2
# [9] = qHTS assay to identify small molecule antagonists of the estrogen receptor alpha (ER-alpha) signaling pathway using the BG1 cell line in the presence of 0.1 nM 17-beta-estradiol - cell viability counter screen (AID 1259241); further: nearly all actives have a fitted effect of over 40% in size
# How it was run: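 VM7Luc4E2 cells (endogenous full-length ER-alpha, 4xERE-luciferase), cultured 5 days in charcoal-stripped serum, exposed to compounds with 0.1 nM 17beta-estradiol (final) for 22 hr at 37C. Viability read in same wells as live-cell protease fluorescence after 30 min.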
# [10] = qHTS assay to identify small molecule antagonists of the androgen receptor (AR) signaling pathway using the MDA cell line in the presence of 0.5 nM R1881 - cell viability counter screen (AID 1259242); further: nearly all actives have a fitted effect of over 45% in size; further: potency means the concentration at half of the fitted maximal effect
# How it was run: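 Live-cell protease fluorescence, CellTiter-Fluor, 30 min at 37C. Cells: MDA-kb2, 3,000/well, preincubated 5 hr. Compounds plus 0.5 nM R1881 final, 16 hr, 37C, 0% CO2.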
# [11] = molecular target: Androgen receptor (Homo sapiens) (UniProt P10275); assay: qHTS assay to identify small molecule antagonists of the androgen receptor (AR) signaling pathway using the MDA cell line in the presence of 0.5 nM R1881 (AID 1259243); further: nearly all actives have a fitted effect of over 50% in size; further: potency means the concentration at half of the fitted maximal effect
# Androgen receptor (Homo sapiens), sequence (P10275 whole entry, looked up): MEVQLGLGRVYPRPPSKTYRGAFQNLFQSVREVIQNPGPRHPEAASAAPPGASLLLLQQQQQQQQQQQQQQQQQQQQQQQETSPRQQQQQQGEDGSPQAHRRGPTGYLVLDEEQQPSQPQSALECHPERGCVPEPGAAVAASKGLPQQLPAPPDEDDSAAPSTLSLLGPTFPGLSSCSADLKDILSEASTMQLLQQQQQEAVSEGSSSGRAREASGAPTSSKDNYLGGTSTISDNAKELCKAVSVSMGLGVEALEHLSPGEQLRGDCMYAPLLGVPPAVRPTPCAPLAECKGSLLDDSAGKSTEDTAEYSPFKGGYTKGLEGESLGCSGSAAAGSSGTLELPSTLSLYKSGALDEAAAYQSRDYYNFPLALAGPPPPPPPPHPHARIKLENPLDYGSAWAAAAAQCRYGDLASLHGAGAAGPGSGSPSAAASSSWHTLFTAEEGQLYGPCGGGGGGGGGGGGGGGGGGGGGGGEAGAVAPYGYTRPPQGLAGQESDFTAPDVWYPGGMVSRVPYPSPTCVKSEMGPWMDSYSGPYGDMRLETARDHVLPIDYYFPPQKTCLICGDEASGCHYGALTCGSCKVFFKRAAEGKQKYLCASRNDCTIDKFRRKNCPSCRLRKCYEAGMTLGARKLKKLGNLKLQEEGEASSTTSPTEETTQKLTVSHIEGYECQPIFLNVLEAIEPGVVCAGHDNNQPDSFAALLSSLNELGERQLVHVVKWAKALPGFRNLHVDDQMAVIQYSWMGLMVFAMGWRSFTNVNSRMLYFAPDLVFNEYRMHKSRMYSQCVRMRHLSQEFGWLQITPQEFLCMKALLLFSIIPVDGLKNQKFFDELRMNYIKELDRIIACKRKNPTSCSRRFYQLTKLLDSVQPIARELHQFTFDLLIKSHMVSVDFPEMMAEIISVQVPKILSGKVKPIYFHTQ
# How it was run: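 MDA-kb2, MMTV-luc (AR/GR elements); 3,000 cells/well; cpd + 0.5 nM R1881 final; 16 hr 37C, 0% CO2; ONE-Glo 30 min RT; luminescence.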
# [12] = molecular target: Estrogen receptor (Homo sapiens) (UniProt P03372); assay: qHTS assay to identify small molecule antagonists of the estrogen receptor alpha (ER-alpha) signaling pathway using the BG1 cell line in the presence of 0.1 nM 17-beta-estradiol (AID 1259244); further: nearly all actives have a fitted effect of over 50% in size; further: potency means the concentration at half of the fitted maximal effect
# Estrogen receptor (Homo sapiens), sequence (P03372 whole entry, looked up): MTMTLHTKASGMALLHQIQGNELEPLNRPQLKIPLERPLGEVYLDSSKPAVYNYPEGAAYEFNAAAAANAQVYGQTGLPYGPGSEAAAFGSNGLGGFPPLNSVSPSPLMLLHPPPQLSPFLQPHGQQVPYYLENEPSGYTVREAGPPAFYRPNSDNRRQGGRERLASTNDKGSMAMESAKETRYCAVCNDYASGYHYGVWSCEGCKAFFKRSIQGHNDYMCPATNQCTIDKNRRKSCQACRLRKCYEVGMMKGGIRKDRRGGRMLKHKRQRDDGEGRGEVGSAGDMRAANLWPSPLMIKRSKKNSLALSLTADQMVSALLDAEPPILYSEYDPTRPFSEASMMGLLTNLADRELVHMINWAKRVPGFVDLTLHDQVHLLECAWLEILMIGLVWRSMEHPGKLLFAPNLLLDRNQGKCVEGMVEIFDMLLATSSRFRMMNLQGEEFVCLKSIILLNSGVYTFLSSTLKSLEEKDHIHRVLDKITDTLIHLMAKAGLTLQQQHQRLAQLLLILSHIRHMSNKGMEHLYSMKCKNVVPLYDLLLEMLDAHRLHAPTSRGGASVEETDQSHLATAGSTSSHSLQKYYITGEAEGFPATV
# How it was run: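 Luminescence after ONE-Glo (30 min, room temperature) measured ERE-luciferase activity in VM7Luc4E2 cells treated 22 h with compound and 0.1 nM final 17beta-estradiol as stimulator.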
# [13] = qHTS assay to identify small molecule HDAC inhibitors - cell viability counter screen (AID 1259365)
# How it was run: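 Wild-type HCT-116 cells, 1,500/well, cultured overnight, then compound-treated 2 h at 37 C. Viability measured as ATP luminescence with CellTiter-Glo after 30 min at room temperature.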
# [14] = qHTS assay to identify small molecule agonists of the sonic hedgehog signaling (Shh) pathway - cell viability counter screen (AID 1259366); further: nearly all actives have a fitted effect of over 50% in size; further: potency means the concentration at half of the fitted maximal effect
# How it was run: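 NIH/3T3-derived Gli1-Luc reporter cells, 2,000 per well, received compound after 4 h and were treated about 23 h at 37C. Viability measured in the same wells by CellTiter-Fluor fluorescence after 1 h.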
# [15] = qHTS assay to identify small molecule antagonists of the sonic hedgehog signaling (Shh) pathway - cell viability counter screen (AID 1259367); further: nearly all actives have a fitted effect of over 55% in size; further: potency means the concentration at half of the fitted maximal effect
# How it was run: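 Cytotoxicity was assessed in parallel with Shh reporter activity by measuring live-cell protease fluorescence (CellTiter-Fluor) in NIH/3T3 cells stably carrying Gli1-Luc, treated with compound under conditioned medium stimulation for 23 hr plus 1 hr reagent incubation.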
# [16] = qHTS assay to identify small molecule agonists of the sonic hedgehog signaling (Shh) pathway (AID 1259368; calls by dose curve;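 further: NIH/3T3-derived 3T3Gli1-Luc cells carrying a stable Gli1-driven firefly luciferase reporter; series mostly up to about 92 µM; nearly all actives have a fitted effect of over 15% in size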)
# How it was run: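 Read-out: firefly luciferase luminescence from a Gli1 response element reporter stably integrated in NIH/3T3-derived 3T3Gli1-Luc cells, measured 30 min at room temperature after reagent addition. Compound exposure lasted 24 hr at 37 C, 5% CO2.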
# [17] = qHTS RealTime-Glo MT Cell Viability Assay in HEK293 cells - 8 hour (AID 1224887); further: nearly all actives have a fitted effect of over 50% in size; further: potency means the concentration at half of the fitted maximal effect; on activity change, negative = cytotoxicity: top concentration of the series differs between compounds
# How it was run: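 Luminescence readout at each listed time point; HEK293, 600 cells/well, RealTime-Glo MT reagent added with cells; compounds pinned (23 nL in DMSO) after 5 h at 37 C; continuous culture at 37 C.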
# [18] = qHTS assay to identify small molecule HDAC inhibitors (AID 1259364);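 further: wild-type HCT-116 cells with endogenous class I/II HDAC activity; top concentration of the series differs between compounds; nearly all actives have a fitted effect of over 45% in size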
# How it was run: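 HCT-116 (wild type), 1,500 cells/well, overnight; compound 2 hr 37C 5% CO2; HDAC-Glo I/II reagent 30 min RT; luminescence readout.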
# [19] = qHTS RealTime-Glo MT Cell Viability Assay in HEK293 cells - 24 hour (AID 1224886); further: nearly all actives have a fitted effect of over 50% in size; further: potency means the concentration at half of the fitted maximal effect; on activity change, negative = cytotoxicity: top concentration of the series differs between compounds
# How it was run: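 Reads taken at 0, 8, 16, 24, 32 and 40 h from the same wells. HEK293 cells (600/well) carried RealTime-Glo reagents from seeding, with compound added after a 5 h settle at 37 C.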
# [20] = qHTS assay to identify small molecule phospholipidosis (PLD) inducers (AID 1259344; active means well fitted curve in the direction sought with a large enough effect; an effect the other way counts as inactive or inconclusive)
# How it was run: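 Cells (HepG2, 900 per well) attach for 4 h, receive LipidTOX Red and compound together, incubate 24 h at 37 C, are fixed 30 min with paraformaldehyde/Hoechst, then imaged at one site per well.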
smiles,measurement,setting,value
COC(=O)Nc1nc2ccc(C(=O)c3ccccc3)cc2[nH]1,Potency,[1],inactive
same,Potency,[2],inactive
same,Potency,[3],inactive
same,Potency,[4],inactive
same,Potency,[5],inactive
same,Potency,[6],inactive
same,Potency,[7],inactive
same,Potency,[8],inactive
same,Potency,[9],inactive
same,Potency,[10],inactive
same,Potency,[11],inactive
same,Potency,[12],inactive
same,Potency,[13],inactive
same,Potency,[14],inactive
same,Potency,[15],3.35 µM (active)
same,Potency,[16],inactive
Cc1ccc(-c2ccccc2)cc1,Potency,[1],inactive
same,Potency,[2],inactive
same,Potency,[3],43.6 µM (active)
same,Potency,[4],inactive
same,Potency,[5],inactive
same,Potency,[17],inactive
same,Potency,[6],inactive
same,Potency,[7],inactive
same,Potency,[8],49 µM (active)
same,Potency,[9],inactive
same,Potency,[10],inactive
same,Potency,[18],inactive
same,Potency,[13],inactive
same,Potency,[14],inactive
same,Potency,[15],inactive
same,Potency,[16],inactive
CC1(C)CCC[C@]2(C)[C@H]3CC(=O)O[C@]3(C)CC[C@@H]12,Potency,[1],49 µM (active)
same,Potency,[2],inactive
same,Potency,[3],inactive
same,Potency,[4],inactive
same,Potency,[5],inactive
same,Potency,[19],inactive
same,Potency,[17],inactive
same,Potency,[7],inactive
same,Potency,[8],inactive
same,Potency,[10],inactive
same,Potency,[12],inactive
same,Potency,[18],inactive
same,Potency,[13],inactive
same,Potency,[15],inactive
same,Potency,[16],inactive
CC(C)Cn1cnc2c(N)nc3ccccc3c21,cytotoxicity increase,[1],3.99% [at 15.8 µM] (inactive)
same,cytotoxicity,[2],-9.84% [at 15.8 µM] (inactive)
same,cytotoxicity increase,[3],-12% [at 15.8 µM] (inactive)
same,cytotoxicity increase,[4],2.79% [at 15.8 µM] (inactive)
same,"activity change, negative = cytotoxic",[5],0.56% [at 15.8 µM] (inactive)
same,activity change,[6],"2.2% [at 15.8 µM, stronger effect = higher value] (inactive)"
same,"activity change, negative = cytotoxicity",[7],12.8% [at 15.8 µM] (inactive)
same,cytotoxicity increase,[8],-11.4% [at 15.8 µM] (inactive)
same,"activity change, negative = cytotoxicity",[9],3.02% [at 19 µM] (inactive)
same,"viability change, negative = cytotoxic",[10],-4.33% [at 19 µM] (inactive)
same,"activity change, negative = inhibition",[12],-22.8% [at 19 µM] (inactive)
same,Potency,[20],inactive
same,"activity change, negative = inhibition",[18],-5.48% [at 19 µM] (inactive)
same,"activity change, negative = cytotoxicity",[13],0.199% [at 19 µM] (inactive)
same,"viability change, negative = cytotoxic",[14],8.98% [at 19 µM] (inactive)
same,activity change,[16],"3.39% [at 18.9 µM, stronger effect = higher value] (inactive)"
CCCCCCCCCCCCCCCC[N+](C)(C)CC,Potency,[1],39 µM (active) and 21.3 µM (active)
same,Potency,[2],inactive
same,Potency,[3],17.4 µM (active) and 19 µM (active)
same,Potency,[4],55.1 µM (active) and 23.9 µM (active)
same,Potency,[5],49.1 µM (active) and 23.9 µM (active)
same,Potency,[19],8.74 µM (active) and 4.77 µM (active)
same,Potency,[17],21.9 µM (active)
same,Potency,[6],55.1 µM (active)
same,Potency,[7],inactive
same,Potency,[8],55.1 µM (active) and 19 µM (active)
same,Potency,[9],inactive
same,Potency,[12],27.4 µM (active) and 26.6 µM (active)
same,Potency,[20],inactive
same,Potency,[18],inactive
same,Potency,[13],inactive
same,Potency,[14],68.8 µM (active)
same,Potency,[15],54.6 µM (active) and inactive
same,Potency,[16],inactive
Cc1c2ccccc2c(C)c2c1ccc1ccccc12,Potency,[1],43.6 µM (active)
same,Potency,[2],inactive
same,Potency,[3],inactive
same,Potency,[4],inactive
same,Potency,[5],inactive
same,Potency,[19],43.2 µM (active) and 21.9 µM (active)
same,Potency,[6],inactive
same,Potency,[7],inactive
same,Potency,[8],inactive
same,Potency,[9],inactive
same,Potency,[10],inactive and 61.1 µM (active)
same,Potency,[11],48.1 µM (active) and 27.3 µM (active)
same,Potency,[12],inactive and 4.33 µM (active)
same,Potency,[18],inactive
same,Potency,[13],inactive
same,Potency,[14],inactive and 68.6 µM (active)
same,Potency,[16],inactive
COCCOc1cc2cc(C(=O)NC3CCN(C(C)C)CC3)n(CC(=O)Nc3ccc(Cl)cn3)c2cn1,Potency,[1],inactive
same,Potency,[2],inactive
same,Potency,[3],inactive
same,Potency,[4],inactive
same,Potency,[5],inactive
same,Potency,[6],inactive
same,Potency,[7],inactive
same,Potency,[8],inactive
same,Potency,[9],inactive
same,Potency,[10],inactive
same,Potency,[18],inactive
same,Potency,[13],inactive
same,Potency,[14],inactive
same,Potency,[15],inactive
same,Potency,[16],inactive
CC(CCc1ccccc1)NCC(O)c1ccc(O)c(C(N)=O)c1 (centres undefined),Potency,[1],inactive
same,Potency,[2],inactive
same,Potency,[3],inactive
same,Potency,[4],inactive
same,Potency,[5],inactive
same,Potency,[19],inactive
same,Potency,[17],inactive
same,Potency,[6],inactive
same,Potency,[7],inactive
same,Potency,[8],inactive
same,Potency,[10],inactive
same,Potency,[12],inactive
same,Potency,[20],inactive
same,Potency,[18],inactive
same,Potency,[13],inactive
same,Potency,[15],17.2 µM (active)
same,Potency,[16],inactive
Nc1ccc(Oc2ccc(Cl)cc2)cc1,Potency,[1],inactive
same,Potency,[2],inactive
same,Potency,[3],inactive
same,Potency,[4],inactive
same,Potency,[5],inactive
same,Potency,[19],24 µM (active)
same,Potency,[6],inactive
same,Potency,[7],inactive
same,Potency,[8],inactive
same,Potency,[9],inactive
same,Potency,[10],inactive
same,Potency,[18],inactive
same,Potency,[13],inactive
same,Potency,[14],inactive
same,Potency,[15],inactive
same,Potency,[16],inactive
O=C1CCc2cc(OCCCCc3nnnn3C3CCCCC3)ccc2N1,Potency,[1],inactive
same,Potency,[2],inactive
same,Potency,[3],inactive
same,Potency,[4],inactive
same,Potency,[5],inactive
same,Potency,[17],inactive
same,Potency,[6],inactive
same,Potency,[7],inactive
same,Potency,[8],inactive
same,Potency,[9],inactive
same,Potency,[10],inactive
same,Potency,[12],21.1 µM (active)
same,Potency,[20],inactive
same,Potency,[18],inactive
same,Potency,[13],inactive
same,Potency,[14],inactive
same,Potency,[15],inactive
same,Potency,[16],inactive
